{"source": "PubChem BioAssay AID485349", "about": "(National Center for Advancing Translational Sciences (NCATS), 2010)", "note": "Hit rate of the full screen: of about 320,000 compounds, about 620 (0.19%) were called active. Where a call stands in place of a potency, no number is given. The sample holds actives, similar compounds and a random draw of the others, so the mix is not that of the screen. The call rests on the fitted dose curve; in most records, active means well fitted activation curve with a large enough effect; inconclusive means small, poorly fitted or top-dose-only effect; inactive means no such curve, though single readings can be large or run the other way.", "data": [{"test": "qHTS Assay for Identifying a Potential Treatment of Ataxia-Telangiectasia; further: nearly all actives have a fitted effect of over 45% in size; further: potency means the concentration at half of the fitted maximal effect", "conditions": "F2112 A-T fibroblasts, KAP-1 phosphorylation AlphaLISA, neocarzinostatin DNA damage 30 min before lysis; series mostly up to 57.5 µM", "how_it_was_run": "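ATM-like activity read as KAP-1 phosphorylation via AlphaLISA donor/acceptor antibody pairs after lysis and 6 hr at 25C. Cells were ATM-null patient fibroblasts (F2112, hTERT), dosed 60 min, then exposed to the DSB inducer NCS for 30 min.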", "values": [{"compound": "O=C(Nc1ccccc1)N1CCC(C(=O)N2CCN(Cc3ccccc3)CC2)CC1", "Potency": "inactive"}, {"compound": "Cc1ccc(S(=O)(=O)N(C)C)cc1NC(=O)C(C)OC(=O)c1ccc2ccccc2n1", "note": "(stereo not drawn)", "Potency": "inactive"}, {"compound": "CN1C(=O)c2cccc3c(N)ccc(c23)C1=O", "Potency": "17.8 µM (active)"}, {"compound": "Cc1nn(C)cc1N1C(=O)c2cccc3c(N)ccc(c23)C1=O", "Potency": "inactive"}, {"compound": "CC/C=C/C(=O)N1CC2(CC(c3cccc(NC(=O)CC)c3)=NO2)C[C@H]1C(N)=O", "note": "(stereo partly drawn)", "Potency": "inactive"}, {"compound": "C=C(C)Cn1c(C)cc(C)c(S(=O)(=O)c2ccccc2C)c1=O", "Potency": "inactive"}, {"compound": "O=P(O)(CN1CCCCC1)CN1CCCCC1", "Potency": "inactive"}, {"compound": "O=C1[C@@H](c2ccccc2)[C@@H](c2ccccc2)N1c1cccnc1", "Potency": "inactive"}, {"compound": "CC1CCCN(C(=O)c2ccc3c(c2)C(=O)N(CCC2=CCCCC2)C3=O)C1", "note": "(stereo not drawn)", "Potency": "inactive"}, {"compound": "NNC(=O)c1oc2nc(-c3ccccc3)cc(-c3ccco3)c2c1N", "Potency": "inactive"}, {"compound": "CC(=O)Oc1ccccc1C1=NN(C(C)=O)C(c2ccccc2)C1", "note": "(stereo not drawn)", "Potency": "inactive"}, {"compound": "CCCN(CC(=O)NC(=O)NC1CCCCC1)CC(=O)Nc1cc(Cl)ccc1Cl", "Potency": "inactive"}, {"compound": "CC(C)n1cnc2c(Nc3cccc(Cl)c3)nc(N(CCO)CCCO)nc21", "Potency": "31.6 µM (active)"}, {"compound": "CC[C@]12c3[nH]c4cc(CCC(=O)N(C)C)ccc4c3CCN1C(=O)[C@@H](CC(=O)NCc1ccco1)C[C@@H]2C(=O)N1CCN(C(=O)c2ccco2)CC1", "Potency": "inactive"}, {"compound": "Cc1ccc(S(=O)(=O)N2CCN(C)CC2)cc1C(=O)NC1CCCCC1", "Potency": "inactive"}, {"compound": "COc1ccc(C2CC(c3cccs3)=NN2C(=O)CCC(=O)O)cc1OC", "note": "(stereo not drawn)", "Potency": "inactive"}, {"compound": "CC[C@]12c3[nH]c4cc(CCC(=O)N(C)C)ccc4c3CCN1C(=O)[C@@H](CC(=O)NCC13CC4CC(CC(C4)C1)C3)C[C@@H]2C(=O)N1CCN(C(=O)C2CC2)CC1", "Potency": "inactive"}, {"compound": "CCC(=O)Nc1ccc(-c2ccc(N3CCCCC3)nn2)cc1", "Potency": "inactive"}, {"compound": "O=C(COc1ccccc1Cl)N1N=C(c2cccs2)CC1c1ccco1", "note": "(stereo not drawn)", "Potency": "inactive"}, {"compound": "COc1ccc(C(CC(=O)c2ccccc2)S(=O)(=O)c2ccccc2)cc1", "note": "(stereo not drawn)", "Potency": "inactive"}, {"compound": "COc1ccc(C2CC(c3cccs3)=NN2C(=O)CSc2nncs2)cc1OC", "note": "(stereo not drawn)", "Potency": "inactive"}, {"compound": "COc1ccc(NC(=O)Cn2cc(C(=O)c3ccncc3)c(=O)c3cc(C)ccc32)cc1Cl", "Potency": "28.2 µM (active)"}, {"compound": "CC[C@]12c3[nH]c4ccc(Cl)cc4c3CCN1C(=O)[C@@H](CC(=O)NCCN1CCOCC1)C[C@@H]2C(=O)N1CCN(C(=O)C2CC2)CC1", "Potency": "inactive"}, {"compound": "CNC(=S)NNC(=O)c1cccn(Cc2ccccc2)c1=O", "Potency": "inactive"}, {"compound": "CCOC(=O)C1=CN(Cc2ccc(Br)cc2)S(=O)(=O)NC1C", "note": "(stereo not drawn)", "Potency": "inactive"}, {"compound": "O=C(Nc1cccc2c1N(C(=O)c1ccco1)CCC2)c1ccco1", "Potency": "35.5 µM (active)"}, {"compound": "O=C1CCCN1C(=O)COc1ccc([N+](=O)[O-])cc1", "Potency": "inactive"}, {"compound": "C=CCNC(=O)C12CC3CC(C1)CC(C(=O)NCC=C)(C3)C2", "Potency": "inactive"}, {"compound": "Cc1cc(NS(=O)(=O)c2ccc(NC(=O)C(C)Oc3cccc(C)c3C)cc2)nc(C)n1", "note": "(stereo not drawn)", "Potency": "inactive"}, {"compound": "COc1ccc(C(F)(F)F)cc1N/C=C\\c1nnnn1-c1ccc(C)cc1", "Potency": "inactive"}, {"compound": "COc1ccc(C(C)NC(=S)NC2CCCCC2)cc1OC", "note": "(stereo not drawn)", "Potency": "inactive"}, {"compound": "COC(=O)[C@@]1(C)[C@H]2C(=O)N(Cc3ccccc3)C(=O)[C@H]2[C@H]2CN=C(SCC3CC3)N21", "Potency": "inactive"}, {"compound": "Nc1cc(N)nc(SCc2cccc(F)c2)n1", "Potency": "inactive"}, {"compound": "C=CC(COCc1ccccc1)N(CC(=O)OC)S(=O)(=O)c1cc(Br)ccc1OC", "note": "(stereo not drawn)", "Potency": "inactive"}, {"compound": "CCN(C(=O)COC(=O)c1c(C)nn(-c2ccccc2)c1Cl)c1c(N)n(Cc2ccccc2)c(=O)[nH]c1=O", "Potency": "inactive"}, {"compound": "COc1ccc(C)c(Cn2c(-c3nonc3N)nc3ccccc32)c1", "Potency": "inactive"}, {"compound": "CCOc1ccc(C(C)NC(=O)CN2C(=O)NC3(CCCCC3)C2=O)cc1OCC", "note": "(stereo not drawn)", "Potency": "inactive"}, {"compound": "CC(C)(C)c1cc2cccnc2n1Cc1ccccc1", "Potency": "20 µM (active)"}, {"compound": "C[C@H](NS(=O)(=O)c1ccc(Cl)cc1)C(=O)OCC(=O)N1CCOCC1", "Potency": "inactive"}, {"compound": "CCN(CC)P(=O)(Nc1ccc(SC(F)F)cc1)c1ccc(N(C)C)cc1NC(=O)c1ccco1", "note": "(stereo not drawn)", "Potency": "inactive"}, {"compound": "O=C(CSc1ccc([N+](=O)[O-])cn1)Nc1ccc(N2CCOCC2)c(Cl)c1", "Potency": "inactive"}, {"compound": "ONC(=Nc1ccc(Cl)cc1)c1ccccc1Cl", "Potency": "inactive"}, {"compound": "Cc1ccc(OCc2nnc(SC3CCc4ccccc4C3=O)n2C)cc1", "note": "(stereo not drawn)", "Potency": "inactive"}, {"compound": "CSc1nnc(C2CCCN(CC(=O)Nc3ccccc3N3CCOCC3)C2)n1C(C)C", "note": "(stereo not drawn)", "Potency": "inactive"}, {"compound": "O=C(COC(=O)/C=C/c1ccc2c(c1)OCO2)NC1CCS(=O)(=O)C1", "note": "(stereo not drawn)", "Potency": "3.16 µM (active)"}, {"compound": "CS/C(=C\\[N+](=O)[O-])Nc1ccc(C)cc1", "Potency": "inactive"}, {"compound": "O=C(O)c1[nH]c2ccccc2c1C(c1cccc(O)c1)c1c(C(=O)O)[nH]c2ccccc12", "Potency": "inactive"}, {"compound": "Cc1csc(SCC(=O)N(c2ccccc2)C(C)C)n1", "Potency": "inactive"}]}]}
